# PubChem BioAssay (EPA / NIEHS)
# Activity calls are given as the source filed them. The calls were made as follows: active = hit-call score of the fitted dose curve at least 0.9, where 1 is the maximum; inactive = score below 0.9.
# Columns and labels:
# [1] = read-out: Interleukin-6 (IL6), IL6 (gene 3569); experiment: BSK_CASM3C_IL6: BioMAP Diversity Plus: CASM3C Assay for Interleukin-6 (IL6) Biomarker Activity for (AID 2283040); conditions: primary human coronary artery smooth muscle cells; actives raise or lower the signal
# [2] = read-out: Tissue plasminogen activator (tPA), PLAT (gene 5327); experiment: BSK_BE3C_tPA: BioMAP Diversity Plus: BE3C Assay for Tissue plasminogen activator (tPA) Biomarker Activity (AID 2283041); conditions: primary human bronchial epithelial cells; actives raise or lower the signal;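 as to outcome: tPA level quantified by ELISA one day after compound addition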
# How it was run: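 ELISA read-out of tPA on human primary bronchial epithelial cells, 24 h post-dosing; bidirectional fit vs DMSO negative control/baseline.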
# [3] = read-out: Interleukin-8 (IL8), CXCL8 (gene 3576); experiment: BSK_CASM3C_IL8: BioMAP Diversity Plus: CASM3C Assay for Interleukin-8 (IL8) Biomarker Activity (AID 2283042); conditions: primary human coronary artery smooth muscle cells; actives raise or lower the signal;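 also: IL-8 protein level quantified by ELISA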
# [4] = read-out: Human Leukocyte Antigen - DR isotype (HLADR), HLA-DRA (gene 3122); experiment: BSK_CASM3C_HLADR: BioMAP Diversity Plus: CASM3C Assay for Human Leukocyte Antigen - DR isotype (HLADR) Biomarker Activity (AID 2283043); conditions: primary human coronary artery smooth muscle cells; actives raise or lower the signal;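 also: cell-surface HLA-DR protein level quantified by ELISA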
# [5] = read-out: Macrophage colony-stimulating factor (MCSF), CSF1 (gene 1435); experiment: BSK_CASM3C_MCSF: BioMAP Diversity Plus: CASM3C Assay for Macrophage colony-stimulating factor (MCSF) Biomarker Activity (AID 2283044); conditions: primary human coronary artery smooth muscle cells; actives raise or lower the signal;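 also: M-CSF protein amount quantified by ELISA after 24 h exposure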
# [6] = read-out: Low-density lipoprotein receptor (LDLR), LDLR (gene 3949); experiment: BSK_CASM3C_LDLR: BioMAP Diversity Plus: CASM3C Assay for Low-density lipoprotein receptor (LDLR) Biomarker Activity (AID 2283045); conditions: primary human coronary artery smooth muscle cells; actives raise or lower the signal;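 also: LDLR protein level on the cell surface quantified by ELISA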
# [7] = read-out: Monocyte Chemoattractant Protein-1 (MCP1), CCL2 (gene 6347); experiment: BSK_CASM3C_MCP1: BioMAP Diversity Plus: CASM3C Assay for Monocyte Chemoattractant Protein-1 (MCP1) Biomarker Activity (AID 2283046); conditions: primary human coronary artery smooth muscle cells; actives raise or lower the signal;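 also: MCP-1 level quantified by ELISA 24 h after dosing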
# [8] = BSK_CASM3C_Proliferation: Cell Proliferation Assessment in the BioMAP Diversity Plus: CASM3C Assay (AID 2283047); conditions: primary human coronary artery smooth muscle cells;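 also: sulforhodamine B total protein stain as relative cell number at 560 nm; sub-confluent cells exposed 48 h before staining; fitted both ways against DMSO so gain or loss of cell number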
# [9] = read-out: Monokine induced gamma interferon (MIG), CXCL9 (gene 4283); experiment: BSK_CASM3C_MIG: BioMAP Diversity Plus: CASM3C Assay for Monokine induced gamma interferon (MIG) Biomarker Activity (AID 2283048); conditions: primary human coronary artery smooth muscle cells; actives raise or lower the signal;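 also: MIG protein level measured by ELISA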
# [10] = read-out: serum amyloid A (SAA), SAA1 (gene 6288); experiment: BSK_CASM3C_SAA: BioMAP Diversity Plus: CASM3C Assay for serum amyloid A (SAA) Biomarker Activity (AID 2283049); conditions: primary human coronary artery smooth muscle cells; actives raise or lower the signal;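 also: SAA protein level quantified by ELISA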
# [11] = BSK_CASM3C_SRB: Viability Assessment in the BioMAP Diversity Plus: CASM3C Assay (AID 2283050); conditions: primary human coronary artery smooth muscle cells;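 also: total protein by SRB staining as cytotoxicity measure in parallel cultures; cells exposed to compound for 24 h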
# [12] = read-out: Thrombomodulin, THBD (gene 7056); experiment: BSK_CASM3C_Thrombomodulin: BioMAP Diversity Plus: CASM3C Assay for Thrombomodulin Biomarker Activity (AID 2283051); conditions: primary human coronary artery smooth muscle cells; actives raise or lower the signal;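 also: thrombomodulin protein level measured by ELISA 24 h after dosing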
# [13] = read-out: Tissue Factor, F3 (gene 2152); experiment: BSK_CASM3C_TissueFactor: BioMAP Diversity Plus: CASM3C Assay for Tissue Factor Biomarker Activity (AID 2283052); conditions: primary human coronary artery smooth muscle cells; actives raise or lower the signal;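 also: cell surface tissue factor protein level read by ELISA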
# [14] = read-out: Urokinase-type plasminogen activator receptor (uPAR), PLAUR (gene 5329); experiment: BSK_CASM3C_uPAR: BioMAP Diversity Plus: CASM3C Assay for Urokinase-type plasminogen activator receptor (uPAR) Biomarker Activity (AID 2283054); conditions: primary human coronary artery smooth muscle cells; actives raise or lower the signal;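 also: cell-surface uPAR protein level quantified by ELISA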
# [15] = read-out: Vascular cell adhesion molecule 1 (VCAM1), VCAM1 (gene 7412); experiment: BSK_CASM3C_VCAM1: BioMAP Diversity Plus: CASM3C Assay for Vascular cell adhesion molecule 1 (VCAM1) Biomarker Activity (AID 2283055); conditions: primary human coronary artery smooth muscle cells; actives raise or lower the signal;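 also: VCAM-1 protein level quantified by ELISA on the cells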
# [16] = read-out: Collagen III, COL3A1 (gene 1281); experiment: BSK_hDFCGF_CollagenIII: BioMAP Diversity Plus: hDFCGF Assay for Collagen III Biomarker Activity (AID 2283056); conditions: primary human foreskin fibroblasts; actives raise or lower the signal
# How it was run: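 ELISA read-out of collagen III from human skin fibroblast cultures sampled 24 h post-dosing. Values were derived by bidirectional fitting relative to the DMSO vehicle control.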
# [17] = read-out: Epidermal growth factor receptor (EGFR), EGFR (gene 1956); experiment: BSK_hDFCGF_EGFR: BioMAP Diversity Plus: hDFCGF Assay for Epidermal growth factor receptor (EGFR) Biomarker Activity (AID 2283057); conditions: primary human foreskin fibroblasts; actives raise or lower the signal
# How it was run: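 ELISA readout of EGFR on human dermal fibroblasts (primary foreskin cells), 24 h post-dosing; bidirectional curve fit vs DMSO baseline, gain or loss of signal scored.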
# [18] = read-out: Interleukin-8 (IL8), CXCL8 (gene 3576); experiment: BSK_hDFCGF_IL8: BioMAP Diversity Plus: hDFCGF Assay for Interleukin-8 (IL8) Biomarker Activity (AID 2283058); conditions: primary human foreskin fibroblasts; actives raise or lower the signal
# How it was run: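 Cells used are human skin primary fibroblasts. Chemical is added, cultures run 24 h, then IL-8 is quantified by ELISA, and gain or loss versus DMSO control is fitted in both directions.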
# [19] = BSK_hDFCGF_Proliferation: Cell Proliferation Assessment in the BioMAP Diversity Plus: hDFCGF Assay (AID 2283059); conditions: primary human foreskin fibroblasts;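 also: curves fitted for both rise and fall of signal versus DMSO baseline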
# How it was run: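 Steps: dose primary human dermal fibroblasts (foreskin); […] fix in 10% TCA; stain with 0.1% SRB; read 560 nm; fit gain or loss of signal against DMSO.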
compound,measurement,setting,value
Oc1c(Cl)cc(Cl)c(Cl)c1Cl,AC50,[1],0.383 µM (active)
same,outcome,[2],inactive
same,outcome,[3],inactive
same,outcome,[4],inactive
same,outcome,[5],inactive
same,outcome,[6],inactive
same,outcome,[7],inactive
same,outcome,[8],inactive
same,outcome,[9],inactive
same,outcome,[10],inactive
same,outcome,[11],inactive
same,outcome,[12],inactive
same,outcome,[13],inactive
same,outcome,[14],inactive
same,AC50,[15],3.97 µM (active)
same,AC50,[16],10.4 µM (active)
same,outcome,[17],inactive
same,outcome,[18],inactive
same,AC50,[19],27.7 µM (active)
CCCC(C)C(=O)OCC (configuration not stated),outcome,[1],inactive
same,outcome,[2],inactive
same,outcome,[3],inactive
same,outcome,[4],inactive
same,outcome,[5],inactive
same,outcome,[6],inactive
same,outcome,[7],inactive
same,outcome,[8],inactive
same,outcome,[9],inactive
same,outcome,[10],inactive
same,outcome,[11],inactive
same,outcome,[12],inactive
same,outcome,[13],inactive
same,outcome,[14],inactive
same,outcome,[15],inactive
same,outcome,[16],inactive
same,outcome,[17],inactive
same,outcome,[18],inactive
same,outcome,[19],inactive
CCCCCCCCC(CO)CCCCCC (configuration not stated),outcome,[1],inactive
same,outcome,[2],inactive
same,outcome,[3],inactive
same,outcome,[4],inactive
same,outcome,[5],inactive
same,outcome,[6],inactive
same,outcome,[7],inactive
same,outcome,[8],inactive
same,outcome,[9],inactive
same,outcome,[10],inactive
same,outcome,[11],inactive
same,outcome,[12],inactive
same,outcome,[13],inactive
same,outcome,[14],inactive
same,outcome,[15],inactive
same,AC50,[16],4.17 µM (active)
same,outcome,[17],inactive
same,outcome,[18],inactive
same,AC50,[19],4.06 µM (active)
c1ccc2c(c1)[nH]c1ccccc12,outcome,[1],inactive
same,outcome,[2],inactive
same,outcome,[3],inactive
same,outcome,[4],inactive
same,outcome,[5],inactive
same,outcome,[6],inactive
same,outcome,[7],inactive
same,outcome,[8],inactive
same,outcome,[9],inactive
same,outcome,[10],inactive
same,outcome,[11],inactive
same,outcome,[12],inactive
same,outcome,[13],inactive
same,outcome,[14],inactive
same,outcome,[15],inactive
same,outcome,[16],inactive
same,outcome,[17],inactive
same,outcome,[18],inactive
same,outcome,[19],inactive
CC(CCC(=O)O)(c1ccc(O)cc1)c1ccc(O)cc1,outcome,[1],inactive
same,outcome,[2],inactive
same,outcome,[3],inactive
same,outcome,[4],inactive
same,outcome,[5],inactive
same,outcome,[6],inactive
same,outcome,[7],inactive
same,outcome,[8],inactive
same,outcome,[9],inactive
same,outcome,[10],inactive
same,outcome,[11],inactive
same,outcome,[12],inactive
same,outcome,[13],inactive
same,outcome,[14],inactive
same,outcome,[15],inactive
same,outcome,[16],inactive
same,outcome,[17],inactive
same,outcome,[18],inactive
same,outcome,[19],inactive
C=CC(=O)OCCCCCCOC(=O)C=C,AC50,[1],14.2 µM (active)
same,outcome,[2],inactive
same,AC50,[3],10.1 µM (active)
same,AC50,[4],10.5 µM (active)
same,AC50,[5],18 µM (active)
same,AC50,[6],20 µM (active)
same,AC50,[7],34 µM (active)
same,AC50,[8],20 µM (active)
same,AC50,[9],23.3 µM (active)
same,outcome,[10],inactive
same,AC50,[11],20 µM (active)
same,outcome,[12],inactive
same,AC50,[13],1.43 µM (active)
same,AC50,[14],29.4 µM (active)
same,AC50,[15],10.8 µM (active)
same,AC50,[16],7.72 µM (active)
same,outcome,[17],inactive
same,AC50,[18],20 µM (active)
same,AC50,[19],1.72 µM (active)
CC(C)C(=O)OCCc1ccccc1,outcome,[1],inactive
same,outcome,[2],inactive
same,outcome,[3],inactive
same,outcome,[4],inactive
same,outcome,[5],inactive
same,outcome,[6],inactive
same,outcome,[7],inactive
same,outcome,[8],inactive
same,outcome,[9],inactive
same,outcome,[10],inactive
same,outcome,[11],inactive
same,outcome,[12],inactive
same,outcome,[13],inactive
same,outcome,[14],inactive
same,outcome,[15],inactive
same,outcome,[16],inactive
same,outcome,[17],inactive
same,outcome,[18],inactive
same,outcome,[19],inactive
CC=C(C)C=CC=C(C)C,outcome,[1],inactive
same,AC50,[2],3.97 µM (active)
same,outcome,[3],inactive
same,AC50,[4],3.97 µM (active)
same,AC50,[5],0.46 µM (active)
same,outcome,[6],inactive
same,outcome,[7],inactive
same,AC50,[8],24 µM (active)
same,outcome,[9],inactive
same,outcome,[10],inactive
same,outcome,[11],inactive
same,outcome,[12],inactive
same,AC50,[13],3.97 µM (active)
same,outcome,[14],inactive
same,AC50,[15],16.8 µM (active)
same,outcome,[16],inactive
same,outcome,[17],inactive
same,outcome,[18],inactive
same,AC50,[19],15.7 µM (active)
O=C(O)C(F)(F)C(F)(F)C(F)(F)C(F)(F)C(=O)O,outcome,[1],inactive
same,outcome,[2],inactive
same,outcome,[3],inactive
same,outcome,[4],inactive
same,outcome,[5],inactive
same,outcome,[6],inactive
same,outcome,[7],inactive
same,outcome,[8],inactive
same,outcome,[9],inactive
same,outcome,[10],inactive
same,outcome,[11],inactive
same,outcome,[12],inactive
same,outcome,[13],inactive
same,outcome,[14],inactive
same,outcome,[15],inactive
same,outcome,[16],inactive
same,outcome,[17],inactive
same,outcome,[18],inactive
same,outcome,[19],inactive
CCOC(=O)/C=C\C(=O)OCC,outcome,[1],inactive
same,outcome,[2],inactive
same,outcome,[3],inactive
same,outcome,[4],inactive
same,outcome,[5],inactive
same,outcome,[6],inactive
same,outcome,[7],inactive
same,outcome,[8],inactive
same,outcome,[9],inactive
same,outcome,[10],inactive
same,outcome,[11],inactive
same,outcome,[12],inactive
same,outcome,[13],inactive
same,outcome,[14],inactive
same,outcome,[15],inactive
same,outcome,[16],inactive
same,outcome,[17],inactive
same,outcome,[18],inactive
same,outcome,[19],inactive
CCCCC1C(=O)N(c2ccccc2)N(c2ccccc2)C1=O,outcome,[1],inactive
same,outcome,[2],inactive
same,outcome,[3],inactive
same,outcome,[4],inactive
same,outcome,[5],inactive
same,outcome,[6],inactive
same,outcome,[7],inactive
same,outcome,[8],inactive
same,outcome,[9],inactive
same,outcome,[10],inactive
same,outcome,[11],inactive
same,outcome,[12],inactive
same,outcome,[13],inactive
same,outcome,[14],inactive
same,outcome,[15],inactive
same,outcome,[16],inactive
same,outcome,[17],inactive
same,outcome,[18],inactive
same,outcome,[19],inactive
Clc1cc(Cl)c(Cl)c(Cl)c1Cl,outcome,[1],inactive
same,outcome,[2],inactive
same,outcome,[3],inactive
same,outcome,[4],inactive
same,outcome,[5],inactive
same,outcome,[6],inactive
same,outcome,[7],inactive
same,outcome,[8],inactive
same,outcome,[9],inactive
same,outcome,[10],inactive
same,outcome,[11],inactive
same,outcome,[12],inactive
same,outcome,[13],inactive
same,outcome,[14],inactive
same,outcome,[15],inactive
same,outcome,[16],inactive
same,outcome,[17],inactive
same,outcome,[18],inactive
same,outcome,[19],inactive
CC(C)CCCCCOC(=O)CS,outcome,[1],inactive
same,outcome,[2],inactive
same,outcome,[3],inactive
same,outcome,[4],inactive
same,outcome,[5],inactive
same,outcome,[6],inactive
same,outcome,[7],inactive
same,outcome,[8],inactive
same,outcome,[9],inactive
same,outcome,[10],inactive
same,outcome,[11],inactive
same,outcome,[12],inactive
same,outcome,[13],inactive
same,outcome,[14],inactive
same,outcome,[15],inactive
same,outcome,[16],inactive
same,outcome,[17],inactive
same,outcome,[18],inactive
same,outcome,[19],inactive
